# According to PubChem BioAssay AID2417 (National Center for Advancing Translational Sciences (NCATS), 2010):
# The whole screen tested about 140,000 compounds, of which about 4,300 (3.1%) were called active. Another 21% or so got no clear call; they are omitted. The sample holds actives, similar compounds and a random draw of the others, so the mix is not that of the screen. Values without a mark were called inactive.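 How the source made its calls: active means readout at or below -70, meaning at least 70% loss of cells showing the perinucleolar compartment, a nuclear body marking cancer cells; inconclusive means readout between -30 and a set limit; inactive means the rest.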
# Experiment: High Content Assay for Compounds that inhibit the Assembly of the Perinucleolar Compartment;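 further: plate controls were DMSO wells for no effect and camptothecin positive control wells for full effect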
# Conditions: PC3M PTB-GFP, PNC prevalence imaging, 16 h; at 10 µM; hits give low values
# Outline: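 PC3M cells stably expressing PTB-GFP, 750–1000 cells/well, treated 16 h at 37 °C with compound (23 nl of library stock), in duplicate. After paraformaldehyde fixation and Hoechst stain, imaged at 20x; PNC prevalence scored by image analysis.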
row,SMILES,"activity change (PNC), negative = inhibition"
1,CC1CCN(S(=O)(=O)c2ccc(S(=O)(=O)NCc3ccco3)cc2)CC1,-100% (active)
2,CC(=O)Nc1cccc(/C(C)=N/NC(=O)c2ccccc2Cl)c1,5.62%
3,Cc1ccc(CC(=O)Nc2ccc(OC(F)F)c(Cl)c2)cc1C,5.84%
4,C=CCn1c(SCC(=O)/C(C#N)=C(\C)N)nc2sc(C)c(C)c2c1=O,-7.62%
5,COc1ccc(CCC(=O)OCC(=O)Nc2ccc(C)c(S(=O)(=O)N(C)C)c2)cc1,34.8%
6,Cc1ccc2[nH]c(=O)c(CC=C(Cl)Cl)c(C)c2c1,8.75%
7,CCOC(=O)C(NC(=O)CC(C)C)(Nc1sc2c(c1C(N)=O)CCCC2)C(F)(F)F (stereo not drawn),0.0946%
8,COc1ccccc1OCc1ccc(C(=O)N2CCN(C)CC2)o1,-19.3%
9,CCOC(=O)c1nn(-c2ccccc2F)c2nc(Nc3ccccc3)cc(=O)n12,-91% (active)
10,O=C(Nc1ccccc1Cc1ccccc1)c1ccc2c(c1)SC1=NS(=O)(=O)CCN12,18.7%
11,COc1cc2c(cc1/C=C1/NC(=O)N(c3ccccc3)C1=O)OCO2,-20.8%
12,Cc1ccc(C(=O)C(=S)N2CCOCC2)cc1,-3.45%
13,Cn1ncc2c(NNC(=O)Cc3cccc4ccccc34)ncnc21,-13.1%
14,O=C(Nc1ccccc1)c1ccc2nsnc2c1,-106% (active)
15,COc1ccc(N2C(=O)CC(N3CCC(C(N)=O)CC3)C2=O)cc1 (stereo not drawn),19.9%
16,COc1ccc(C)cc1S(=O)(=O)N(CC(=O)Nc1cccc([N+](=O)[O-])c1)c1ccc(C)cc1,-81.9% (active)
17,Cc1cccc2cc(C#N)c(N3CCCC3)nc12,-8.64%
18,Cc1cc(C(=O)COC(=O)CNC(=O)c2ccc(F)cc2)c(C)n1Cc1ccco1,8.75%
19,Cc1cc(NS(=O)(=O)c2ccc(NC(=S)NC(=O)c3ccc(F)cc3Cl)cc2)no1,-22%
20,O=C(Nc1nnc(SCc2ccc(Cl)cc2Cl)s1)C1COc2ccccc2O1 (stereo not drawn),43%
21,O=C1OC(OC(=O)c2ccccc2Br)C(N2CCOCC2)=C1Cl (stereo not drawn),84.2%
22,CCOc1ccccc1C1C(C(=O)OC)=CN(C)C=C1C(=O)OC,3.14%
23,CC(Sc1cccc[n+]1[O-])C(=O)Nc1cccc(S(=O)(=O)N2CCOCC2)c1 (stereo not drawn),-7.27%
24,O=C(CSc1ncnc2scc(-c3ccccc3)c12)NCc1ccc2c(c1)OCO2,40.3%

row,SMILES,"activity change (PNC), negative = inhibition"
1,Cc1cc(Cl)ccc1NC(=S)N1CCC(C(N)=O)(N2CCCCC2)CC1,74.5%
2,CCCc1cc(-c2nc(-c3ccc(C)cc3)cs2)ccn1,10.4%
3,c1ccc(-n2nc3ccccc3n2)cc1,-3.58%
4,COc1cc(OC)cc(C(=O)NCC(=O)OCc2csc(-c3ccccc3)n2)c1,0.666%
5,COc1cccc(-n2c(SCC(=O)c3c[nH]c4ccccc34)nc3ccccc3c2=O)c1,-15.1%
6,CCCN(CCC)C(=S)Nc1cc(C(=O)OC)ccc1C(=O)OC,27.9%
7,CCS(=O)(=O)N1Cc2ccccc2CC1C(=O)Nc1nc2ccc(F)cc2s1 (stereo not drawn),48.1%
8,Cc1cccc(N2CCN(C(=O)/C=C/c3ccco3)CC2)c1C,16.7%
9,O=C(NC1CCN(Cc2ccccc2)CC1)c1c(F)cccc1F,-1.56%
10,Cc1ccc(NC(=O)COC(=O)CCc2nc3ccccc3n2-c2ccccc2)c(C)c1,55.5%
11,Cn1nnnc1SCC(=O)N1CCN(C(c2ccccc2)c2ccccc2)CC1,-100% (active)
12,CCOc1ccc2[nH]c(=O)c(CN(Cc3nnnn3Cc3ccccc3)CC3CCCO3)cc2c1 (stereo not drawn),-2.29%
13,CC(C)(C)NCCCOc1ccc(Cl)cc1C(C)(C)C,-102% (active)
14,CC(=O)Nc1ccc(NC(=O)c2sc3nc4c(c(-c5ccc(C)cc5)c3c2N)CCC4)cc1,14%
15,COC(=O)c1ccc(CSc2ccc3nnc(-c4ccccc4)n3n2)o1,-97.8% (active)
16,CCCn1c(C)cc(C(=O)COC(=O)c2c(C)nn(-c3ccccc3)c2C)c1C,-22.8%
17,FC(F)(F)c1cc(-c2ccco2)nc(N2CCOCC2)n1,27.9%
18,COC(=O)c1cc(NC(=O)Cc2ccccc2[N+](=O)[O-])ccc1Cl,-21.5%
19,O=C(Nc1ccc([N+](=O)[O-])cc1)C1(c2ccccc2)CCOCC1,5.8%
20,CCCCN(CC)CCNC(=O)c1[nH]c(C)c(C(C)=O)c1C,-4.29%
21,COc1ccc(C(=O)COC(=O)COc2ccc(C)c(C)c2)cc1,-83.5% (active)
22,COc1ccc(-c2noc(-c3cccc(OC)c3OC)n2)cc1OC,7.54%
23,CN(c1ccc(C(=O)N2CCc3ccccc3C2)cc1)S(C)(=O)=O,-100% (active)
24,O=C(Nc1cccc(Cl)c1)Nc1ccccc1NS(=O)(=O)c1cccs1,-1.43%
